# Data: PubChem BioAssay (EPA / NIEHS)
# The source made the active and inactive calls. Rule for the calls: active = hit-call score of the fitted dose curve at least 0.9, where 1 is the maximum; inactive = score below 0.9.
# Read-out: Urokinase-type plasminogen activator receptor (uPAR), PLAUR (gene 5329)
# Test: BSK_4H_uPAR: BioMAP Diversity Plus: 4H Assay for Urokinase-type plasminogen activator receptor (uPAR) Biomarker Activity (AID 2283030)
# Details: primary human endothelial cells (HUVEC); actives raise or lower the signal
# Experimental: BSK_4H is a cell-based, multiplexed-readout assay that uses umbilical vein endothelium, a human vascular primary cell, with measurements taken at 24 hours after chemical dosing in a 96-well plate.BSK_4HAR is an assay component measured in the BSK_4H assay. It measures uPAR antibody related to regulation of gene expression using ELISA technology.Data from the assay component BSK_4HAR was analyzed into 1 assay endpoint. This assay endpoint, BSK_4HAR, was analyzed with bidirectional fitting relative to DMSO as the negative control and baseline of activity. Using a type of binding reporter, gain or loss-of-signal activity can be used to understand changes in the signaling as they relate to the gene PLAUR. Furthermore, this assay endpoint can be referred to as a primary readout, because this assay has produced multiple assay endpoints where this one serves a signaling function. To generalize the intended target to other relatable targets, this assay endpoint is annotated to the cytokine intended target family, where the subfamily is plasmogen activator.
# The levels of cell surface (or secreted, indicated by the prefix "s") biomarker endpoints were measured by ELISA. Overt cytotoxicity to cells in confluent adherent cultures (all systems other than the BT system) was assessed by measuring total protein levels using sulforhodamine B (SRB) staining in parallel cultures at the time of biomarker measurements, indicated as SRB endpoints. For proliferation assays for adherent cell types, individual cell types are cultured at sub-confluence and relative cell numbers quantified by SRB staining at time points optimized for each system (48 h: 3C and CASM3C systems; 72 h: BT and HDF3CGF systems; 96 h: SAg system). SRB was performed by staining cells with 0.1% SRB after fixation with 10% TCA and reading wells at 560 nm.Viability and proliferation of PBMC (T cells) was quantified by Alamar Blue reduction for the SAg and BT systems. For PBMC viability (referred to as PBMC Cytotoxicity within the assay endpoint names), cells were plated (75,000/well in a 96-well plate) and then chemical samples added for 1 h before addition of activators, SEB and TSST-1 (20 ng/mL final concentration each). Cells were incubated for 90 h. Then, Alamar Blue (20 uL/well) (Invitrogen, Cat DAL1100) was added for 6 h, and the plates were read with a fluorescence microplate reader at 546/580 nm (excitation/emission). For PBMC proliferation, cells were plated and activated as above but incubated for only 16 h prior to addition of Alamar Blue. Plates were read after 6 h.
Structure (SMILES),outcome,AC50
CCCCc1nc2cccnc2n1Cc1ccc(-c2ccccc2-c2nnn[nH]2)cc1,inactive,–
CCCCOC(=O)CCCCC(=O)OCCCC,inactive,–
COc1ccc(C(=O)Nc2nc3ccccc3c(NCc3ccccc3)c2C#N)cc1,inactive,–
NC1CCCCC1,inactive,–
Cc1cc(SC2=C(O)C[C@@](CCc3ccc(N)cc3)(C(C)C)OC2=O)c(C(C)(C)C)cc1CO,inactive,–
CC(=O)CC(c1ccccc1)c1c(O)c2ccccc2oc1=O (stereo not given),inactive,–
CCCCC(CC)CO (stereo not given),inactive,–
CC1(C)C(=O)NC(=O)N1CO,inactive,–
CC(=O)OCC(COC(C)=O)OC(C)=O,inactive,–
CCOCCOCCO,inactive,–
O=C1CCCCC1,inactive,–
O=C(O)CC(O)(CC(=O)O)C(=O)O,inactive,–
CC(COCC(C)OC(=O)c1ccccc1)OC(=O)c1ccccc1 (stereo not given),inactive,–
CC(=O)OC1CC(C)OC(C)O1 (stereo not given),inactive,–
CCCCCCCCCC[N+](C)(C)[O-],inactive,–
CCCCC(CC)COC(=O)CCCCCCCC(=O)OCC(CC)CCCC (stereo not given),inactive,–
CC(=O)O[C@]1(C(C)=O)CC[C@H]2[C@@H]3C=C(Cl)C4=CC(=O)[C@@H]5C[C@@H]5[C@]4(C)[C@H]3CC[C@@]21C,–,14.7 µM (active)
O=C(O)CN(CC(=O)O)CC(=O)O,inactive,–
CC(C)c1cccc(C(C)C)c1NC(=O)NS(=O)(=O)c1cc(C(C)(C)O)co1,inactive,–
CN(C)C(=O)NC1(c2ccccc2)CCN(CC[C@@]2(c3ccc(F)c(F)c3)CN(C(=O)c3ccccc3)CCO2)CC1,inactive,–

Structure (SMILES),outcome,AC50
Oc1ccc(O)cc1,inactive,–
C/C=C/c1ccc(OC)cc1,inactive,–
c1ccc2occc2c1,inactive,–
Cc1cc(Cc2ccc(N)c(C)c2)ccc1N,inactive,–
O=C1NC(=O)C(c2ccccc2)(c2ccccc2)N1,inactive,–
Cc1c(C)c2c(c(C)c1O)CCC(C)(COc1ccc(CC3SC(=O)NC3=O)cc1)O2 (stereo not given),–,28.6 µM (active)
C#CC(O)C(CC)CCCC (stereo not given),inactive,–
CCCCCCCC(=O)OC,inactive,–
CCCC(=O)O,inactive,–
NC(=Nc1ccccc1)Nc1ccccc1,inactive,–
CC(=O)O,inactive,–
O=NO,inactive,–
CC1=C(C)S(=O)(=O)CCS1(=O)=O,inactive,–
CCCCCCCCCCCCCCCCO,inactive,–
CSc1ccc(Oc2ccc(S(N)(=O)=O)cc2CN(C)C)cc1C,–,12.2 µM (active)
CCN(CC)CCOc1ccc(C(=C(Cl)c2ccccc2)c2ccccc2)cc1,–,13 µM (active)
CCCCCCC(CCCCCCCCCCC(=O)OCC(COC(C)=O)OC(C)=O)OC(C)=O (stereo not given),inactive,–
COc1ccc(OC(F)(F)F)cc1CN[C@H]1CCCN[C@H]1c1ccccc1,–,20 µM (active)
CC(C)NCC(O)c1ccc(O)c(O)c1 (stereo not given),inactive,–
O=C1O[C@H]([C@H](O)CO)C(O)=C1O,inactive,–
